Measured values taken from PubChem BioAssay.
Activity calls are given as the source filed them. Unless noted, the rule behind the calls is not given here.

What was measured:
[1] = tested on: XIP peptide (Xip251-270) binding; test: small-molecule binders of XIP peptide, primary screen, biochemical, small-molecule microarray, fluorescence 635/667 nm, 0.1 µg/mL protein (AID 1182); details: fluorescent protein binding, 635 nm, higher = more signal, called active from +8 up or from −8 down
XIP peptide (Xip251-270) = test: small-molecule binders of XIP peptide, primary screen, biochemical, small-molecule microarray, fluorescence 635/667 nm, 0.5 µg/mL protein (AID 1183); details: small-molecule microarray binding, fluorescence 635 nm; higher = more signal
[2] = Plasmodium falciparum growth inhibition, primary screen, strain 3D7, DAPI fluorescence, 100 nL (AID 1184);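 note: parasites grown inside human red blood cells in medium with human serum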; details: P. falciparum 3D7 growth, 3 d, higher = more signal
[3] = target: Homeobox protein Hox-A13 (Mus musculus) (UniProt Q62424); test: inhibitors of HoxA13-DNA binding, primary screen, biochemical, fluorescence polarization, labeled oligonucleotide (AID 1185); details: 15 min, higher = more signal, called active from +8 up or from −8 down
[4] = inhibitors of hydroxyurea-induced Chk1 phosphorylation, primary screen, imaging, HeLa, phospho-Chk1 antibody, percent positive cells (AID 1186); details: hydroxyurea-induced phospho-Chk1 immunofluorescence imaging, higher = more signal
[5] = inhibitors of hydroxyurea-induced Chk1 phosphorylation, primary screen, imaging, HeLa, phospho-Chk1 nuclear intensity (AID 1187); details: hydroxyurea-induced phospho-Chk1 immunofluorescence imaging, higher = more signal

Chain of Homeobox protein Hox-A13 (Mus musculus) (Q62424 whole entry, looked up): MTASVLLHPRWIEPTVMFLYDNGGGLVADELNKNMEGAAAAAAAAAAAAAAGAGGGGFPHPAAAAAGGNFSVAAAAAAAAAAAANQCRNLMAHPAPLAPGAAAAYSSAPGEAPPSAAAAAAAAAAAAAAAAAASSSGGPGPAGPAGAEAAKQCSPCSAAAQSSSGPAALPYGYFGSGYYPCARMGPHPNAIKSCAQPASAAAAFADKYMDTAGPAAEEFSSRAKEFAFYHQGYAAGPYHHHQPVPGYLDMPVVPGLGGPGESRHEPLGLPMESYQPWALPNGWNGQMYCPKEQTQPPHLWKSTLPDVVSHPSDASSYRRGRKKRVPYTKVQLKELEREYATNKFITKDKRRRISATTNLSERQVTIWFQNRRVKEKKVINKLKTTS

## COC(=O)[C@@]1(Cc2ccccc2CN=[N+]=[N-])N=C(c2ccc(OCCCO)cc2)O[C@H]1c1ccccc1CN=[N+]=[N-]
[1]
  composite z-score: 0.192 (inactive)
XIP peptide (Xip251-270)
  composite z-score: 0.723
[2]
  z-score: -2.2
[3]
  z-score: 0.87 (inactive)
[4]
  z-score: -0.598 (inactive)
[5]
  z-score: -0.223 (inactive)

## COC(=O)[C@@]1(Cc2ccc(F)cc2)[C@H]2c3cc(C(=O)N4CCCC4)n(CC4CC4)c3C[C@H]2CN1C(=O)c1ccccc1
[1]
  composite z-score: 1.84 (inactive)
XIP peptide (Xip251-270)
  composite z-score: 0.245
[2]
  z-score: -1.36
[3]
  z-score: -4.69 (inactive)
[4]
  z-score: 0.396 (inactive)
[5]
  z-score: 0.0021 (inactive)

## COc1cc(CO)cc(I)c1O[C@H]1C=C(C(=O)NCCO)C[C@@H](NCC2CCCCC2)[C@@H]1O
[1]
  composite z-score: 0.0593 (inactive)
XIP peptide (Xip251-270)
  composite z-score: 0.465
[2]
  z-score: -0.68
[3]
  z-score: -3.57 (inactive)
[4]
  z-score: -1.23 (inactive)
[5]
  z-score: -0.873 (inactive)

## COc1ccc([Si](C)(C)[C@@H]2[C@@H](CC(=O)N3Cc4ccccc4C[C@H]3CO)O[C@]3(C(=O)N(Cc4ccc(N5CCC5=O)cc4)c4ccccc43)[C@H]2C)cc1
[1]
  composite z-score: 1.08 (inactive)
XIP peptide (Xip251-270)
  composite z-score: 0.682
[2]
  z-score: -2.64
[3]
  z-score: -0.855 (inactive)
[4]
  z-score: -0.169 (inactive)
[5]
  z-score: 0.14 (inactive)

## COc1cc(C(O)C2C=CC3C(=O)N(Cc4ccccc4)C(=O)C3N2n2cnnc2)cc(OC)c1OC (configuration not stated)
[1]
  composite z-score: 0.494 (inactive)
XIP peptide (Xip251-270)
  composite z-score: 0.435
[2]
  z-score: 0.551
[3]
  z-score: -1.38 (inactive)
[4]
  z-score: 0.102 (inactive)
[5]
  z-score: 0.263 (inactive)

## COc1cccc(/C=C(\C#N)C(=O)Nc2c(C)n(C)n(-c3ccccc3)c2=O)c1
[1]
  composite z-score: 0.0887 (inactive)
XIP peptide (Xip251-270)
  composite z-score: 0.438
[2]
  z-score: 0.393
[3]
  z-score: -0.75 (inactive)
[4]
  z-score: -0.252 (inactive)
[5]
  z-score: -0.13 (inactive)

## C=CCNC(=O)[C@H]1[C@@H]2C(=O)O[C@@H](c3ccccc3)[C@@H](c3ccccc3)N2[C@@H](c2ccc(OCCO)cc2)[C@]12C(=O)Nc1ccc(C#CCNC(N)=O)cc12
[1]
  composite z-score: 0.952 (inactive)
XIP peptide (Xip251-270)
  composite z-score: 0.512
[2]
  z-score: -1.13
[3]
  z-score: -3.66 (inactive)
[4]
  z-score: 0.0622 (inactive)
[5]
  z-score: 0.183 (inactive)

## C=C(C)C1CCC(C(O)C2C=CC3C(=O)N(C)C(=O)C3N2Nc2cc(OC)c(OC)c(OC)c2)CC1 (configuration not stated)
[1]
  composite z-score: 0.287 (inactive)
XIP peptide (Xip251-270)
  composite z-score: 0.596
[2]
  z-score: -0.593
[3]
  z-score: -5.2 (inactive)
[4]
  z-score: -0.113 (inactive)
[5]
  z-score: -0.431 (inactive)

## CCCCCCCCCCC(O)C1C=CC2C(=O)N(C)C(=O)C2N1Nc1cc(OC)c(OC)c(OC)c1 (configuration not stated)
[1]
  composite z-score: 0.275 (inactive)
XIP peptide (Xip251-270)
  composite z-score: -0.924
[2]
  z-score: -0.326
[3]
  z-score: -3.83 (inactive)
[4]
  z-score: 0.569 (inactive)
[5]
  z-score: -0.418 (inactive)

## COCC1=C2[C@@H](CCc3ccccc3)OB(O)C[C@@H]2[C@@H]2C(=O)N(C)C(=O)[C@@H]2C1
[1]
  composite z-score: 0.0872 (inactive)
XIP peptide (Xip251-270)
  composite z-score: 0.763
[2]
  z-score: 1.22
[3]
  z-score: -7.72 (inactive)
[4]
  z-score: 0.684 (inactive)
[5]
  z-score: 1.24 (inactive)

## C=C(CCCC)C(=O)CC[C@H](OC(=O)c1ccccc1-c1ccccc1C(=O)O)c1ccccc1OCCO
[1]
  composite z-score: 0.267 (inactive)
XIP peptide (Xip251-270)
  composite z-score: 0.0422
[2]
  z-score: -2.61
[3]
  z-score: -5.63 (inactive)
[4]
  z-score: -0.309 (inactive)
[5]
  z-score: -0.102 (inactive)

## CCCCC(=C=CC[C@H](O)c1ccc(OCCO)cc1)C[C@H](O)COCc1ccccc1
[1]
  composite z-score: 0.9 (inactive)
XIP peptide (Xip251-270)
  composite z-score: 0.1
[2]
  z-score: -1.44
[3]
  z-score: -4.21 (inactive)
[4]
  z-score: -0.122 (inactive)
[5]
  z-score: -0.0784 (inactive)

## CCCNC(=O)[C@@]1(Sc2ccc(C)cc2)CC(=O)N(C(C)C)[C@@H]1c1ccc(CO)cc1I
[1]
  composite z-score: 1.51 (inactive)
XIP peptide (Xip251-270)
  composite z-score: -0.964
[2]
  z-score: -0.221
[3]
  z-score: -3.48 (inactive)
[4]
  z-score: 0.366 (inactive)
[5]
  z-score: 0.197 (inactive)

## C=CCNC(=O)[C@@H]1[C@H]2C(=O)O[C@H](c3ccccc3)[C@H](c3ccccc3)N2[C@H](c2ccc(O)cc2)[C@@]12C(=O)N(C(=O)OCCOC)c1ccc(C#CCCO)cc12
[1]
  composite z-score: 2.07 (inactive)
XIP peptide (Xip251-270)
  composite z-score: 0.749
[2]
  z-score: 1.05
[3]
  z-score: -3.19 (inactive)
[4]
  z-score: 0.116 (inactive)
[5]
  z-score: -0.365 (inactive)

## C=C(COC)/C(=C/C[C@H](OC(C)=O)c1cccc(OCCO)c1)c1cnc2ccccc2c1
[1]
  composite z-score: 1.46 (inactive)
XIP peptide (Xip251-270)
  composite z-score: 0.75
[2]
  z-score: -2.62
[3]
  z-score: -5.87 (inactive)
[4]
  z-score: -0.104 (inactive)
[5]
  z-score: 0.276 (inactive)

## CCOC(=O)C[C@H]1[C@H](OC(=O)c2ccc(C(=O)c3ccccc3)cc2)[C@@H](NC(=O)CC(C)C)c2cc(OCCCO)ccc2N1C(=O)Cc1ccc(OC)cc1
[1]
  composite z-score: 0.595 (inactive)
XIP peptide (Xip251-270)
  composite z-score: 0.396
[2]
  z-score: -0.241
[3]
  z-score: -3.06 (inactive)
[4]
  z-score: 0.291 (inactive)
[5]
  z-score: -0.261 (inactive)

## C[C@@]12COC[C@]13C=C(Br)[C@H](C2)[C@@]1(CO1)C3=O
[1]
  composite z-score: 0.0387 (inactive)
XIP peptide (Xip251-270)
  composite z-score: -0.192
[2]
  z-score: 1.88
[3]
  z-score: -0.703 (inactive)
[4]
  z-score: -0.0927 (inactive)
[5]
  z-score: 0.12 (inactive)
